Test results as given in PubChem BioAssay.
Active and inactive are the calls of the source.

What was measured:
[1] = small molecules captured by biotinylated probe aFSTL3 – biochemical, small-molecule microarray, fluorescence 635/667, stem cell growth factor project, primary screen (AID 1064); settings: higher = more signal;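 note: measures binding of the biotinylated anti-FSTL3 antibody to printed compounds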
[2] = binders from COS7 lysate, DM2A8 probe, primary screen, torsin A project, cell lysate, small-molecule microarray, fluorescence 635/667 (AID 1065); settings: higher = more signal, COS7 lysate expressing mutant human TOR1A
[3] = small molecules captured by biotinylated probe aFGF2 – biochemical, small-molecule microarray, fluorescence 635/667, stem cell growth factor project, primary screen (AID 1067); settings: higher = more signal;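 note: measures binding of biotinylated aFGF2 protein to printed compounds on slides; z-score merges feature fluorescence and signal-to-noise across triplicate slides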
[4] = small molecules captured by biotinylated probe aFGF10 – biochemical, small-molecule microarray, fluorescence 635/667, stem cell growth factor project, primary screen (AID 1071); settings: higher = more signal;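 note: score merges 667 nm spot intensity and signal to noise from triplicate slides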
[5] = target: Neurogenic locus notch homolog protein 2 (Homo sapiens) (UniProt Q04721); assay: small molecules binding Notch2 protein – biochemical, small-molecule microarray, 635 nm fluorescence, stem cell growth factors, primary screen (AID 1073); settings: higher = more signal
[6] = target: Pro-neuregulin-1, membrane-bound isoform (Homo sapiens) (UniProt Q02297); assay: small molecules binding neuregulin-1 protein – biochemical, small-molecule microarray, fluorescence 635/667, psychiatric disease protein project, primary screen (AID 1075); settings: NRG1 binding, 635 nm fluorescence, higher = more signal;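 note: score combines 667 nm spot fluorescence with signal to noise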
[7] = tested on: Neuregulin-1 EGF-like domain; assay: small molecules binding NRG1 EGF domain – biochemical, small-molecule microarray, 635 nm fluorescence, primary screen (AID 1081); settings: higher = more signal;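 note: binding of the protein to compounds printed on small-molecule microarray slides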
[8] = FRG1 expression reporter modulators in myotubes – cell-based, C2C12 myotubes, firefly/Renilla luciferase, luminescence, FRG1 inhibition for FSHD, primary screen (AID 1084); settings: FRG1 promoter luciferase, higher = more signal, called active from +8 up or from −8 down
[9] = small molecules captured by biotinylated probe aFST – biochemical, small-molecule microarray, fluorescence 635/667, stem cell growth factor project, primary screen (AID 1086); settings: higher = more signal;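 note: score merges 667 nm fluorescence with signal-to-noise of each printed compound spot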
[10] = binders of probe aHhip on microarray, primary screen, stem cell growth factor project, biochemical, small-molecule microarray, fluorescence 635/667 (AID 1087); settings: higher = more signal;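 note: score merges spot fluorescence at 667nm with spot signal to noise ratio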
[11] = tested on: PRMT1 (protein arginine N-methyltransferase 1); assay: small molecules binding arginine methyltransferase PRMT1 – biochemical, small-molecule microarray, 635 nm fluorescence, primary screen (AID 1088); settings: higher = more signal;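 note: binding of Prmt1 protein to compounds spotted on small-molecule microarray slides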
[12] = growth effects on S. cerevisiae YJM789 – YJM789 clinical isolate, OD600, 24 h, basal, primary screen (AID 1089); settings: higher = more signal, called active from +8 up or from −8 down;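 note: growth of clinical yeast isolate S. cerevisiae YJM 789 seeded 1000 cells per well; test concentration not given here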
[13] = S. pombe growth modifiers, basal conditions – strain 972, OD600, 24 h, no modulator, primary screen (AID 1090);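 note: basal condition with compound alone and no growth modifier present; test concentration not given here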; settings: S. pombe 972 growth, higher = more signal, called active from +8 up or from −8 down
[14] = budding yeast growth modifiers under rapamycin – strain BY4716, OD600, 96 h, primary screen (AID 1091); note: test concentration not given here; settings: S. cerevisiae BY4716 + rapamycin, higher = more signal, called active from +8 up or from −8 down
[15] = target: Torsin-1A-interacting protein 2 (Homo sapiens) (UniProt Q8NFQ8); assay: small molecules binding lysate-expressed LULL1 – cell lysate, human LULL1 lysate, 635/667 nm fluorescence, primary screen (AID 1092); settings: small-molecule microarray, hLULL1 lysate binding, 635 nm fluorescence; higher = more signal;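 note: probe is lysate of COS7 cells overexpressing human LULL1; score merges per-feature 667 nm fluorescence with signal-to-noise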
[16] = optical density change of DRC41 E. coli – strain DRC41, OD650, 24 h, E. coli filamentation project, primary screen (AID 1093);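 note: MC1000 strain lacking acrAB efflux and sulA so SOS filamentation is blocked; test concentration not given here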; settings: E. coli DRC41 growth, higher = more signal, called active from +8 up or from −8 down
[17] = probe aLefty2 binding to arrayed compounds – biochemical, biotinylated probe, 635/667 nm fluorescence, primary screen (AID 1094); settings: small-molecule microarray, higher = more signal;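 note: score merges spot fluorescence near 667 nm with spot signal-to-noise ratio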
[18] = tested on: Noggin (protein binding on small-molecule microarray); assay: small molecules binding Noggin protein – biochemical, 635/667 nm fluorescence, primary screen (AID 1095); settings: 635 nm fluorescence, higher = more signal;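 note: score merges 667 nm feature fluorescence with signal to noise over triplicate slides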
[19] = target: Neurogenic locus notch homolog protein 3 (Homo sapiens) (UniProt Q9UM47); assay: small molecules binding NOTCH3 protein – biochemical, 635/667 nm fluorescence, primary screen (AID 1096); settings: small-molecule microarray, 635 nm fluorescence, higher = more signal
[20] = probe aEGFR binding to arrayed compounds – biochemical, biotinylated probe, 635/667 nm fluorescence, primary screen (AID 1097); settings: small-molecule microarray, higher = more signal;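 note: probe is a biotinylated anti-EGFR antibody binding compounds printed on slides; score combines fluorescence near 667 nm and signal to noise of each spot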

Chain of Torsin-1A-interacting protein 2 (Homo sapiens) (Q8NFQ8 whole entry, looked up): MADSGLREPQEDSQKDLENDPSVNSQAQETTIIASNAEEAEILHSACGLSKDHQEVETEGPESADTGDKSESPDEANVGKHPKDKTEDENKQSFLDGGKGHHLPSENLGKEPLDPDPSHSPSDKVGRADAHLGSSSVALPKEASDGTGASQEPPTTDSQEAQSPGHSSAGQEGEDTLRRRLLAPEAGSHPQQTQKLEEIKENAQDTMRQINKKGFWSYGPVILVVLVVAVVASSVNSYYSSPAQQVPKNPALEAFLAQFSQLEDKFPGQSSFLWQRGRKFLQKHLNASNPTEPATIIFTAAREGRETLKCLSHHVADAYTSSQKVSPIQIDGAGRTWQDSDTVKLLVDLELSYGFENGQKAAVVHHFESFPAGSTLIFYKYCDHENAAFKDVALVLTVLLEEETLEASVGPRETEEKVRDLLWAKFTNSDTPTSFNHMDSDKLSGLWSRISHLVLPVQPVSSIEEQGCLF
Chain of Pro-neuregulin-1, membrane-bound isoform (Homo sapiens) (Q02297 whole entry, looked up, the tested form may be a part, canonical isoform): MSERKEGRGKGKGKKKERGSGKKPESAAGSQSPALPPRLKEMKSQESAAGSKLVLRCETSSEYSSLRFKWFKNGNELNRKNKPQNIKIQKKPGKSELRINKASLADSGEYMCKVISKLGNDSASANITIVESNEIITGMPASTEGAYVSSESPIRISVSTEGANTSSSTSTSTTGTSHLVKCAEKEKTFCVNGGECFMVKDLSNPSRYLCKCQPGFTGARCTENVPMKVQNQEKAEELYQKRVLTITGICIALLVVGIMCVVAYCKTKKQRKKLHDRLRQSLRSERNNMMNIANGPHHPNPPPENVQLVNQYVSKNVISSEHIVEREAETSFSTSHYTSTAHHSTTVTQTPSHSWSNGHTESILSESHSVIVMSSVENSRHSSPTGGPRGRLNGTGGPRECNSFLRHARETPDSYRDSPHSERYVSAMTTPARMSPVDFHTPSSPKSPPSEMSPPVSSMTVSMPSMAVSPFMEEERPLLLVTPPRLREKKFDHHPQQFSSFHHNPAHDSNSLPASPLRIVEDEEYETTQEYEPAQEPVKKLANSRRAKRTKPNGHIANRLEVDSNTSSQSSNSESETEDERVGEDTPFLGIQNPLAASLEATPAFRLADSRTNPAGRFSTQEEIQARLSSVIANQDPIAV
Chain of Neurogenic locus notch homolog protein 2 (Homo sapiens) (Q04721 whole entry, looked up, canonical isoform): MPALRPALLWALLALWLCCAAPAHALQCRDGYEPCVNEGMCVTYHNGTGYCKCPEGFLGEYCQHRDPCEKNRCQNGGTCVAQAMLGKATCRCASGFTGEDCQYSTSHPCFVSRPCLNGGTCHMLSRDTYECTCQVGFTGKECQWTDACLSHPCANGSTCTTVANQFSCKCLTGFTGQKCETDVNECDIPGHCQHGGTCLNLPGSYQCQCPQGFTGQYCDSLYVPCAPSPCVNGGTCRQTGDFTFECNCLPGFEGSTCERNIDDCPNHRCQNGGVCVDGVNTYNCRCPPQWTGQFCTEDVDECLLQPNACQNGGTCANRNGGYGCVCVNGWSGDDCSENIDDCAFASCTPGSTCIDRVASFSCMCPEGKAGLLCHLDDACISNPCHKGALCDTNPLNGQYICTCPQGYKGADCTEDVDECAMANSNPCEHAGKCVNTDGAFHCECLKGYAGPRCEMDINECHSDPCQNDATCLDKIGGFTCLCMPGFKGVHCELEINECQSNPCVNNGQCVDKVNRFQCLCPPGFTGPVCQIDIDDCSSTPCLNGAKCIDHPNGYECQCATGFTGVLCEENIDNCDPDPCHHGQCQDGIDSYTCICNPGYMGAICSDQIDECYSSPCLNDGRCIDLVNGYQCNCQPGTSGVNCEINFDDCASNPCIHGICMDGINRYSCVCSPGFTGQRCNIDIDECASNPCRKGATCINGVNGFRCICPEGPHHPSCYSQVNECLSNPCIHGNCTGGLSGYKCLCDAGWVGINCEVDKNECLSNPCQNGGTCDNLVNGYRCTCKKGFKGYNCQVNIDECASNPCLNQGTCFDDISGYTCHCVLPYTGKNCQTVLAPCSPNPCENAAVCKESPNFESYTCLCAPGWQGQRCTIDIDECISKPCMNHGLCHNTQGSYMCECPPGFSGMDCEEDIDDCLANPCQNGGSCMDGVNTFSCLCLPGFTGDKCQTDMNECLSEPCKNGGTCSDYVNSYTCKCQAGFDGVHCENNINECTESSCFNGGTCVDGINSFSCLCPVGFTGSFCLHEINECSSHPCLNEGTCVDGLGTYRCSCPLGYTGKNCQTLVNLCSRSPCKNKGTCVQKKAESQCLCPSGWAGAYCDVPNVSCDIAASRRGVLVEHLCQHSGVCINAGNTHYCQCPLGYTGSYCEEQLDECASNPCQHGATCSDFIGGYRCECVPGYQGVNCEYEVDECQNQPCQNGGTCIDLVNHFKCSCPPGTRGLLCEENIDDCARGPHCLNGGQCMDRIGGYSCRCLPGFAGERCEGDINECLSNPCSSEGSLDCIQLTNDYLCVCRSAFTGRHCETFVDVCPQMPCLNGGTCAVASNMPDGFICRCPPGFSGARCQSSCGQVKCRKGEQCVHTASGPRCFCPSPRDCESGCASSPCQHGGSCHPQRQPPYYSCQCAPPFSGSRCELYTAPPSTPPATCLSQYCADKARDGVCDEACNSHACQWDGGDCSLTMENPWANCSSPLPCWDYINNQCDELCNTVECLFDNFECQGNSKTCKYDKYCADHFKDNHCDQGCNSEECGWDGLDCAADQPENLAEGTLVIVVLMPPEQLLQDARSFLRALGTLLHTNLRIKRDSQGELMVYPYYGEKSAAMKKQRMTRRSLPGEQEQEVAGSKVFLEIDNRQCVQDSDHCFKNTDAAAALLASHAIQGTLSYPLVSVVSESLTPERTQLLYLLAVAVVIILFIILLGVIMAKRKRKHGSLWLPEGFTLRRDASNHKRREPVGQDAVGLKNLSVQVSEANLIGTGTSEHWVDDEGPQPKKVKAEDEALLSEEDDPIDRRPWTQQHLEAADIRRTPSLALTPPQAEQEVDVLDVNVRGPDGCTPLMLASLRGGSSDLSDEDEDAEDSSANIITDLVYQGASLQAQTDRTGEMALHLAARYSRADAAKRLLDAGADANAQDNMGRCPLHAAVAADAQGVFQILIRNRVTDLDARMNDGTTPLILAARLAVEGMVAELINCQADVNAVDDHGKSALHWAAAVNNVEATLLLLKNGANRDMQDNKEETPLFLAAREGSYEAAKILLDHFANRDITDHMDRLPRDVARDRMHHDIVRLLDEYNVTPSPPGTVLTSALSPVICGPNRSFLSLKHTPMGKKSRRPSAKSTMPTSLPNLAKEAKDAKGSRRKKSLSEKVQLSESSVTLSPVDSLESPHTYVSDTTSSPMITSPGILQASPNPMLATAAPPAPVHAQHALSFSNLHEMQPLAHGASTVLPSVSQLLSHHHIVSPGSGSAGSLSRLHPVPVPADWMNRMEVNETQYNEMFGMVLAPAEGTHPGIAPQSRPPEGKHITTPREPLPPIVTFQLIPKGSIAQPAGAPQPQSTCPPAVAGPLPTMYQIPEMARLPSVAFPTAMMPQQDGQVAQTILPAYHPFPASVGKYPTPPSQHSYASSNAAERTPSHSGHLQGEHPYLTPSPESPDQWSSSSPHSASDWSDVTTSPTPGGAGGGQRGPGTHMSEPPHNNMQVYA

Row | SMILES | composite z-score [1] | composite z-score [2] | composite z-score [3] | composite z-score [4] | composite z-score [5] | composite z-score [6] | composite z-score [7] | z-score [8] | composite z-score [9] | composite z-score [10] | composite z-score [11] | z-score [12] | z-score [13] | z-score [14] | composite z-score [15] | z-score [16] | composite z-score [17] | composite z-score [18] | composite z-score [19] | composite z-score [20]
1 | CC(C)[Si](C#C[Si](C(C)C)(C(C)C)C(C)C)(O[C@H](C)c1cn([C@H](CO)Cc2ccccc2)nn1)C(C)C | -0.311 | 0.585 | -0.116 | 0.215 | 0.203 | 0.183 | 0.432 | -1.06 (inactive) | 0.513 | -0.111 | 0.857 | -0.653 (inactive) | -0.644 (inactive) | -0.356 (inactive) | 1.76 | 1.51 (inactive) | -0.0961 | -0.0066 | 0.407 | -0.133
2 | C=CCC(OC(C)=O)[C@@H]1[C@@H](N(Cc2cccc3ccccc23)C(=O)Cc2ccc(F)cc2)c2cc(OCCCO)ccc2N1C(=O)c1ccc2ccccc2n1 (stereo not given in full) | 0.258 | -0.0938 | 0.0631 | 0.0908 | 0.179 | 0.0429 | -0.429 | -1.11 (inactive) | 0.382 | 0.347 | -0.293 | -0.145 (inactive) | 0.732 (inactive) | -0.342 (inactive) | 0.511 | 0.265 (inactive) | 0.15 | -0.283 | 0.104 | -0.0897
3 | COCCOC(=O)N1C(=O)[C@@]2(c3cc(C#CCC(C(=O)OC)C(=O)OC)ccc31)[C@H](C(=O)N1CCc3cc(OC)c(OC)cc3C1)[C@H]1C(=O)O[C@H](c3ccccc3)[C@H](c3ccccc3)N1[C@@H]2c1ccc(OCCO)cc1 | -0.63 | 0.527 | -0.0099 | 0.411 | 1.31 | 1.07 | 1.31 | 1.08 (inactive) | 0.479 | 0.0749 | 1.54 | 1.94 (inactive) | 0.667 (inactive) | 4.23 (inactive) | 2.73 | -0.402 (inactive) | -0.0259 | 1.4 | 1.08 | 0.0961
4 | C=CCOC(=O)[C@H]1[C@@H]2C(=O)O[C@@H](c3ccccc3)[C@@H](c3ccccc3)N2[C@@H](c2ccc(OCCOC(=O)[C@H]3C[C@H]4C(=O)N[C@@H](CCCCNC(C)=O)C(=O)N4[C@H]3c3ccc(O)cc3)cc2)[C@]12C(=O)Nc1ccccc12 | -0.0493 | 0.498 | -0.0736 | 0.0817 | 0.307 | 0.285 | 0.999 | -1.15 (inactive) | 0.352 | -0.0994 | 1.54 | -5.42 (inactive) | -1.54 (inactive) | 0.491 (inactive) | 2.27 | 3.05 (inactive) | 0.0557 | 1.63 | 0.991 | -0.0509
5 | COc1cccc(/C=C/C=O)c1 | 0.278 | 0.187 | 0.0726 | 0.505 | 0.367 | -0.437 | -0.443 | 1.02 (inactive) | 0.375 | 0.57 | 0.247 | 1.95 (inactive) | -13.2 (active) | -0.144 (inactive) | 0.205 | -0.283 (inactive) | 0.226 | 0.137 | 0.181 | 0.198
6 | COCC1=C2[C@@H](CCc3ccccc3)OB(O)C[C@@H]2[C@@H]2C(=O)C=CC(=O)[C@@H]2C1 | -0.265 | 0.42 | -0.051 | 0.328 | 0.386 | 0.404 | 0.952 | -0.632 (inactive) | 0.182 | -0.0708 | 1.57 | 0.506 (inactive) | -2.86 (inactive) | -0.288 (inactive) | 1.32 | -0.224 (inactive) | -0.143 | 0.883 | 1.12 | -0.106
7 | COc1cc(OC)c(C(O)C2C=CC3C(=O)N(C)C(=O)C3N2NC(=O)OC(C)(C)C)cc1Br (stereo not given) | 0.411 | -0.381 | 0.232 | 0.843 | 1.76 | 1.85 | 1.37 | -0.612 (inactive) | 1.84 | 0.0522 | 1.54 | 0.24 (inactive) | -0.324 (inactive) | 0.828 (inactive) | 3.39 | -0.188 (inactive) | 0.368 | 0.137 | 1.02 | 0.128
8 | COC(=O)[C@@]1(Cc2ccccc2)[C@H]2c3cc(C(=O)N(C)C)n(CCN4CNCC4=O)c3C[C@H]2CN1C(=O)c1ccccc1 | 1.13 | 1.89 | 0.539 | 0.307 | -0.0763 | 1.71 | 1.22 | 0.37 (inactive) | 2 | 0.478 | 0.304 | 0.258 (inactive) | 0.707 (inactive) | 0.1 (inactive) | 1.42 | -0.0469 (inactive) | 0.96 | -0.652 | 0.0743 | 0.385
9 | CCCC[C@@H]1C[C@H]1[C@@H](NC(=O)Cc1ccccc1)c1ccc(-c2ccccc2)cc1 | -0.153 | 0.0056 | -0.0064 | -0.165 | 0.61 | 0.212 | 0.386 | 0.0529 (inactive) | 0.482 | -0.0237 | 0.0706 | 0.341 (inactive) | 0.373 (inactive) | -0.116 (inactive) | 2.94 | -0.255 (inactive) | -0.0204 | -0.219 | 0.0419 | -0.125
10 | CCOC(=O)C1=CC[C@@H](c2ccc(OCc3ccccc3)c(OC)c2)N(S(=O)(=O)c2ccc(C)cc2)[C@H]1c1ccc(SC)cc1 | 0.152 | 0.718 | 0.162 | 1.02 | 1.54 | 0.876 | 1.11 | -0.895 (inactive) | 1.67 | 0.245 | 1.1 | -0.448 (inactive) | 0.236 (inactive) | 1.94 (inactive) | 3.21 | -0.628 (inactive) | 0.347 | 0.257 | 1.12 | 0.206
